The record followed here is ChEMBL document CHEMBL4513216, “Probing the Open Global Health Chemical Diversity Library for Multistage-Active Starting Points for Next-Generation Antimalarials” (ACS Infect Dis, 2020).

The campaign covered roughly 69,000 compounds. About 8,600 (12%) showed an effect of 50% or more. This is one part of a sample in which strong results are shown more often than they occur.

The test relates to Plasmodium berghei. The experiment in a line: Screen against P. berghei liver stage (PbLuc), transformed with Luciferase, at 10uM. It is filed as functional, HepG2. As to conditions: tested at 10 uM.
As for `O=C1CC(c2ccc3c(c2)OCO3)c2snc(C(=O)O)c2N1` (stereo not given), the INHIBITION is on record as 15.1%.
To `CN(Cc1ccccc1-n1cccn1)C[C@@H]1CCCN2CCCC[C@H]12` belongs 40.7%; to `CCn1ncc2c1CCCC2NCc1ccc(OC)c(C)c1` (stereo not given), 38%.
Next, `COCC(=O)Nc1ccc2c(c1)CN(C(=O)c1ccco1)CC2`: -45.3%.
Regarding `CC(CNC(=O)c1c[nH]nn1)Oc1ccc(Cl)cc1` (stereo not given), the INHIBITION worked out at 51.6%.
To `O=C(NCCCO)c1nc(-c2ccc3cc[nH]c3c2)no1` belongs -108%; to `CCC(CC)C(=O)Nc1ccc2oc(=O)n(CCN(C)C)c2c1`, 50.8%.
To `CN(C)C(=O)COCc1cncc2c1CCN(C1CCOCC1)C2` belongs 4.68%.
Next, `CCc1ccccc1CN1CCC(N2CCCC2=O)CC1`: -0.87%; `CCN(Cc1ccncc1)Cc1c[nH]nc1-c1ccc(F)cc1`: 14.8%; `Cc1ccc(-c2cc(CNCCn3cc(C)cn3)on2)cc1`: 60.4%.
Regarding `CC(=O)Nc1ncc(S(=O)(=O)Nc2ccc(C)cc2)s1`, the INHIBITION was found to be 77.2%.
To `COCCn1cnnc1CN(C)c1nc(N)nc2c1CCCC2` belongs 23.3%.
To `COCCN(Cc1ccc(F)cc1Cl)C(=O)c1ccncc1` belongs 21%; to `COc1ccc(Br)cc1SCCCS(C)(=O)=O`, 12.8%; to `Cc1cc(CN2CCN(C(=O)NCc3csc(C)n3)CC2)no1`, 26.4%.
Next, `Cc1noc(C)c1CN1CCn2cc(CNc3ccccn3)nc2C1`: 88.1%.
Regarding `Cc1nc(C)n(C2CCCN(C(=O)Cc3cn4ccccc4n3)C2)n1` (stereo not given), the INHIBITION was 25.4%.
Next, `Cc1nc(N(C)C)nc(C)c1NS(=O)(=O)c1ccc(OC(F)(F)F)cc1`: -2.09%.
To `O=c1[nH]cnc2[nH]c(N3CCOCC3)nc12` belongs 31.8%.
`COCc1cc(N(C)CCc2c(C)n[nH]c2C)ncn1`: the INHIBITION is 26.7%.
As for `CCN1CCOC(CNCc2ccccc2OCC(=O)N(C)C)C1` (stereo not given), the INHIBITION came to 12.8%.
To `CCOCCNC(=O)C1CCC(=O)N(CCc2ccc(Cl)cc2)C1` (stereo not given) belongs 42.5%.
Next, `COc1ccc(NC(C)=O)c(N2CCN(C(C)=O)CC2)n1`: 80.1%.
To `CCN(Cc1cnn(C)c1)C[C@H]1CC[C@@H](Cc2ccc(C#N)cc2)O1` belongs 6.33%.
On to `COc1c(CNCc2ccc(N(C)C)nc2)c(C)nn1C`, for which the INHIBITION is recorded as 11.25%.
Next, `CC(=O)c1c(C)nn(S(=O)(=O)c2ccc(C)c(C)c2)c1C`: 4.97%; `Cc1cc(C[C@@H]2CCC[C@H]2NCc2c[nH]nc2-c2ccccc2)on1`: 5.56%; `CN(CCOc1ccccc1F)C1CCOC1=O` (stereo not given): 33%.
Next, `Cn1cc(C2CC(=O)NC23CCN(C(=O)C2CC=CC2)CC3)cn1` (stereo not given): -61.6%; `O=C(Cc1ccccn1)NCC1OCCc2cn(CC3CC3)nc21` (stereo not given): 3.25%.
To `Cn1cc(C(=O)NC[C@@H]2OC[C@H]3CN(Cc4ccco4)CC[C@H]32)cn1` belongs -1.53%.
Take `O=C(Cn1ccnc1)N1CC[C@H](Oc2cccc(F)c2)[C@@H](O)CC1`: the INHIBITION is reported as 13.85%.
Next, `Cc1cc(C(=O)NCCN2CCCCC2C)nn1C(C)(C)C` (stereo not given): 52.7%; `Cc1oc(C)c(C(=O)N2CCN(Cc3cscn3)CC2)c1C`: -63.3%.
Next, `Nc1ncc(-c2csc(NC(=O)C[C@H]3COCCN3)n2)cn1`: -7.79%; `CN1CCCN(C(=O)c2csc(-c3ccc(C(F)(F)F)cc3)n2)CC1`: 42.3%.
Next, `CCN(CC)c1nc(Nc2cccc(C(C)O)c2)nc2ccccc12` (stereo not given): 87.2%; `O=C(NCc1cccnc1)c1nc2c(s1)CCCN2C(=O)C1CC1`: 27.6%.
Consider `Cc1cc(N2CCN(CC(=O)N(C)C)CC2)nc(-c2ccncc2)n1`, for which the INHIBITION is given as 4.74%.
To `O=C(Cn1nc2c(cc1=O)CCCC2)NC(Cc1ccccc1)C(=O)O` (stereo not given) belongs -30.4%; to `Cn1cc(C(=O)N2CCCC(Cc3cnccn3)C2)cn1` (stereo not given), -12.2%; to `CC(=O)Nc1nc(C(=O)NCc2ccc(N3CCCCCC3)nc2)cs1`, 67.2%.
Next, `N#Cc1cc(S(N)(=O)=O)ccc1N1CCc2c(Cl)cccc2C1`: 9.52%; `CCCc1nnc(NCCc2noc(C3CCC3)n2)o1`: 12.7%; `Cc1cnn(CC2CCCN2C(=O)CCc2c(C)noc2Cl)c1` (stereo not given): 0%.
To `Cc1nc2ccccc2n1Cc1cc(C(=O)N(C)C2CCOC2)n[nH]1` (stereo not given) belongs -39.9%.
Regarding `CN(Cc1ccc(-n2cccn2)cc1)CC1CCCN1c1cccnn1` (stereo not given), the INHIBITION was 9.64%.
Next, `O=C1[C@H]2CN(CC3CCOCC3)C[C@H]2CN1c1ccsc1`: 5.63%.
Next, `CCOCC1CC2(CCN(C(=O)c3ncccn3)CC2)CO1` (stereo not given): 33.4%; `CCc1nc2c(c(N3CCOCC3)n1)CCN(C(=O)c1ccon1)CC2`: 52.2%.
Next, `Cc1nc(C)c(CCNc2ccc(S(N)(=O)=O)cc2C#N)s1`: 49.9%; `O=C(Cc1ccccn1)N1CCN(CC2CC2)c2ncccc2C1`: 24.5%; `c1cc(CN2CCCC3(COCCN(Cc4c[nH]nn4)C3)C2)cs1` (stereo not given): -4.88%.
For the compound `OCc1cc2ccccc2nc1N1CCCCC1`, the INHIBITION is recorded as 53.1%.
Next, `Cc1cc(C)n2ncc(CN3C[C@@H](O)[C@H](Oc4ccccc4)C3)c2n1`: -5.71%; `CCc1n[nH]c(C2CN(C(=O)c3cc(C(N)=O)cs3)CCO2)n1` (stereo not given): -15.5%; `CC(=O)N1N=C(c2ccco2)OC1C(=O)N(C)CCc1ccccc1` (stereo not given): 24.3%.
Next, `CN(C)S(=O)(=O)N1CCCC(c2cccc(Cc3ccccc3)n2)C1` (stereo not given): 84%.
To `O=C(c1ccc2ccc(N3CCN(CC4CC4)CC3)n2c1)N1CCCO1` belongs 40.8%.
